Values joined by “and” are separate entries in the source; they are usually repeats but may differ in a detail not shown here. Equal entries are not always repeated. Inconclusive results are not listed. Where a call stands in place of a potency, no number is given. Active and inactive are the calls of the source. The call rests on the fitted dose curve; in most records, active means well fitted curve in the direction sought with a large enough effect; inconclusive means small, poorly fitted or top-dose-only effect, or another doubt; inactive means no such curve, though single readings can be large; an effect the other way counts as inactive or inconclusive.
Experiment: qHTS of pediatric cancer cell lines to identify multiple opportunities for drug repurposing: Primary screen for BT-37 cells (AID 1347094)
Conditions: BT-37 viability, CellTiter-Glo luminescence, 48 h; series mostly up to 57.3 µM
In short: (§1)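 Following a 5-hour attachment period, cells at 500-1,000/well received compounds and were cultured for 48 hours. CellTiter-Glo was added and luminescence read to estimate viable, metabolically active cells.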
Potency means the concentration at half of the fitted maximal effect.

| SMILES | Potency |
| --- | --- |
| C[C@@H]1CN(c2c(F)c(N)c3c(=O)c(C(=O)O)cn(C4CC4)c3c2F)C[C@H](C)N1 | inactive |
| CC1=C(C(=O)O)N2C(=O)[C@@H](NC(=O)C(N)c3ccccc3)[C@H]2SC1 (stereo not given in full) | inactive |
| CC1CC2C3CCC4=CC(=O)C=C[C@]4(C)[C@@]3(F)[C@@H](O)C[C@]2(C)[C@@]1(O)C(=O)CO (stereo not given in full) | inactive |
| C[C@@H]1C[C@H]2[C@@H]3CCC4=CC(=O)C=C[C@]4(C)[C@@]3(Cl)[C@@H](O)C[C@]2(C)[C@@]1(OC(=O)c1ccco1)C(=O)CCl | 21.7 µM (active) |
| Nc1nc(N)c2nc(CNc3ccc(C(=O)NC(CCC(=O)O)C(=O)O)cc3)cnc2n1 (stereo not given) | 0.0485 µM (active) |
| NC(=O)c1ccc2[nH]ccc2c1 | inactive |
| CN1CCN(c2c(F)cc3c(=O)c(C(=O)O)cn4c3c2OCN4C)CC1 | inactive |
| N[C@@H](Cc1ccc(O)c(O)c1)C(=O)O | inactive |
| CCc1c2c(nc3ccc(OC(=O)N4CCC(N5CCCCC5)CC4)cc13)-c1cc3c(c(=O)n1C2)COC(=O)[C@]3(O)CC | 389 nM (active) and 544 nM (active) |
| NCCCC(O)(P(=O)(O)O)P(=O)(O)O | inactive |
| NC(=O)c1cccc(N)c1 | inactive |
| Cc1oc(=O)oc1CN1CCN(c2cc3c(cc2F)c(=O)c(C(=O)O)c2n3C(C)S2)CC1 (stereo not given) | inactive |
| Nc1nc(=S)c2[nH]cnc2[nH]1 | 2.46 µM (active) and 1.93 µM (active) |
| CCOC(=O)c1ccc(C#Cc2ccc3c(c2)C(C)(C)CCS3)nc1 | inactive |
| COc1nc(N)nc2c1ncn2[C@@H]1O[C@H](CO)[C@@H](O)[C@@H]1O | inactive |
| O=C(O)C1CCCN(CCC=C(c2ccccc2)c2ccccc2)C1 (stereo not given) | inactive |
| OC(Cn1cncn1)(Cn1cncn1)c1ccc(F)cc1F | inactive |

| SMILES | Potency |
| --- | --- |
| CCN1CCCC1CNC(=O)c1cc(S(N)(=O)=O)ccc1OC (stereo not given) | inactive |
| CCN(CC)CCn1c(=O)c(Cc2ccc(OC)cc2)nc2ccccc21 | inactive |
| O=S(=O)(c1cccc2cnccc12)N1CCCNCC1 | inactive |
| CCCCS(=N)(=O)CCC(N)C(=O)O (stereo not given) | inactive |
| CCN(CC)CC#CCOC(=O)C(O)(c1ccccc1)C1CCCCC1 (stereo not given) | inactive |
| O=P(O)(O)C(O)(Cc1cccnc1)P(=O)(O)O | inactive |
| COc1ccccc1OCC(O)COC(N)=O (stereo not given) | inactive |
| CCN(C)C(=O)Oc1cccc([C@H](C)N(C)C)c1 | inactive |
| CC(=O)[C@H]1CC[C@H]2[C@@H]3CC=C4C[C@@H](O)CC[C@]4(C)[C@H]3CC[C@]12C | inactive |
| CC(C)C[C@H](NC(=O)[C@H](CCc1ccccc1)NC(=O)CN1CCOCC1)C(=O)N[C@@H](Cc1ccccc1)C(=O)N[C@@H](CC(C)C)C(=O)[C@@]1(C)CO1 | 174 nM (active) and 306 nM (active) |
| COc1cc2nc(N3CCCN(C)CC3)nc(NC3CCN(Cc4ccccc4)CC3)c2cc1OC | 13.7 µM (active) |
| COc1cc2ncnc(Nc3cccc(Cl)c3)c2cc1OC | 21.7 µM (active) |
| O=C(O)c1cn(C2CC2)c2cc(N3CCNCC3)c(F)cc2c1=O | inactive |
| CNS(=O)(=O)Cc1ccc2[nH]cc(CCN(C)C)c2c1 | inactive |
| Cn1c(=O)c2c(ncn2CC(O)CO)n(C)c1=O (stereo not given) | inactive |
| CC(C)NCC(O)c1ccc(NS(C)(=O)=O)cc1 (stereo not given) | inactive |

Experiment: qHTS of pediatric cancer cell lines to identify multiple opportunities for drug repurposing: Primary screen for NB-EBc1 cells (AID 1347095)
Conditions: NB-EBc1 neuroblastoma viability, CellTiter-Glo luminescence, 48 h; series mostly up to 46 µM
In short: as §1

| SMILES | Potency |
| --- | --- |
| C[C@@H]1CN(c2c(F)c(N)c3c(=O)c(C(=O)O)cn(C4CC4)c3c2F)C[C@H](C)N1 | inactive |
| CC(=O)[C@H]1CC[C@H]2[C@@H]3CCC4=CC(=O)CC[C@]4(C)[C@H]3CC[C@]12C | inactive |
| CC1=C(C(=O)O)N2C(=O)[C@@H](NC(=O)C(N)c3ccccc3)[C@H]2SC1 (stereo not given in full) | inactive |
| CC1CC2C3CCC4=CC(=O)C=C[C@]4(C)[C@@]3(F)[C@@H](O)C[C@]2(C)[C@@]1(O)C(=O)CO (stereo not given in full) | inactive |
| C[C@@H]1C[C@H]2[C@@H]3CCC4=CC(=O)C=C[C@]4(C)[C@@]3(Cl)[C@@H](O)C[C@]2(C)[C@@]1(OC(=O)c1ccco1)C(=O)CCl | 11.8 µM (active) |
| NC(=O)c1ccc2[nH]ccc2c1 | inactive |
| CN1CCN(c2c(F)cc3c(=O)c(C(=O)O)cn4c3c2OCN4C)CC1 | inactive |
| N[C@@H](Cc1ccc(O)c(O)c1)C(=O)O | inactive |
| CCc1c2c(nc3ccc(OC(=O)N4CCC(N5CCCCC5)CC4)cc13)-c1cc3c(c(=O)n1C2)COC(=O)[C@]3(O)CC | 1.19 µM (active) and 332 nM (active) |
| NCCCC(O)(P(=O)(O)O)P(=O)(O)O | inactive |
| NC(=O)c1cccc(N)c1 | inactive |
| Cc1oc(=O)oc1CN1CCN(c2cc3c(cc2F)c(=O)c(C(=O)O)c2n3C(C)S2)CC1 (stereo not given) | inactive |
| Nc1nc(=S)c2[nH]cnc2[nH]1 | 0.743 µM (active) |
| CCOC(=O)c1ccc(C#Cc2ccc3c(c2)C(C)(C)CCS3)nc1 | inactive |
| COc1nc(N)nc2c1ncn2[C@@H]1O[C@H](CO)[C@@H](O)[C@@H]1O | inactive |
| O=C(O)C1CCCN(CCC=C(c2ccccc2)c2ccccc2)C1 (stereo not given) | inactive |

| SMILES | Potency |
| --- | --- |
| OC(Cn1cncn1)(Cn1cncn1)c1ccc(F)cc1F | inactive |
| CCN1CCCC1CNC(=O)c1cc(S(N)(=O)=O)ccc1OC (stereo not given) | inactive |
| CCN(CC)CCn1c(=O)c(Cc2ccc(OC)cc2)nc2ccccc21 | inactive |
| O=S(=O)(c1cccc2cnccc12)N1CCCNCC1 | inactive |
| CCCCS(=N)(=O)CCC(N)C(=O)O (stereo not given) | inactive |
| CCN(CC)CC#CCOC(=O)C(O)(c1ccccc1)C1CCCCC1 (stereo not given) | inactive |
| O=P(O)(O)C(O)(Cc1cccnc1)P(=O)(O)O | inactive |
| COc1ccccc1OCC(O)COC(N)=O (stereo not given) | inactive |
| CCN(C)C(=O)Oc1cccc([C@H](C)N(C)C)c1 | inactive |
| CC(=O)[C@H]1CC[C@H]2[C@@H]3CC=C4C[C@@H](O)CC[C@]4(C)[C@H]3CC[C@]12C | inactive |
| CC(C)C[C@H](NC(=O)[C@H](CCc1ccccc1)NC(=O)CN1CCOCC1)C(=O)N[C@@H](Cc1ccccc1)C(=O)N[C@@H](CC(C)C)C(=O)[C@@]1(C)CO1 | 53.1 nM (active) and 29.6 nM (active) |
| COc1cc2nc(N3CCCN(C)CC3)nc(NC3CCN(Cc4ccccc4)CC3)c2cc1OC | 23.5 µM (active) |
| O=C(O)c1cn(C2CC2)c2cc(N3CCNCC3)c(F)cc2c1=O | inactive |
| CNS(=O)(=O)Cc1ccc2[nH]cc(CCN(C)C)c2c1 | inactive |
| Cn1c(=O)c2c(ncn2CC(O)CO)n(C)c1=O (stereo not given) | inactive |
| CC(C)NCC(O)c1ccc(NS(C)(=O)=O)cc1 (stereo not given) | inactive |

Reference: PubChem BioAssay (NCATS)
